Most compounds without a hit are left out; they make up all but 3.3% or so of the library.
SARS PLP yeast – inhibitors of SARS-CoV papain-like protease in yeast | Potency, µM (titrated, usually from 32.9 µM), hits mostly activators | S. cerevisiae expressing SARS-CoV PLpro, growth rescue | AID 485353 | 330,000 compounds, 0.19% hits; calls by dose curve; note: nearly all actives have a fitted effect of over 55% in size
AmpC inh no detg – inhibitors of E. coli AmpC beta-lactamase without detergent | P00811 | AmpC nitrocefin hydrolysis, absorbance 480 nm, 0.0001% Triton | Potency, µM (doses to about 57.1 µM), actives largely listed as inhibitors | 330,000 compounds, 0.52% hits | AID 485341; note: nearly all actives have a fitted effect of over 20% in size
Target sequence (P00811 whole entry, looked up): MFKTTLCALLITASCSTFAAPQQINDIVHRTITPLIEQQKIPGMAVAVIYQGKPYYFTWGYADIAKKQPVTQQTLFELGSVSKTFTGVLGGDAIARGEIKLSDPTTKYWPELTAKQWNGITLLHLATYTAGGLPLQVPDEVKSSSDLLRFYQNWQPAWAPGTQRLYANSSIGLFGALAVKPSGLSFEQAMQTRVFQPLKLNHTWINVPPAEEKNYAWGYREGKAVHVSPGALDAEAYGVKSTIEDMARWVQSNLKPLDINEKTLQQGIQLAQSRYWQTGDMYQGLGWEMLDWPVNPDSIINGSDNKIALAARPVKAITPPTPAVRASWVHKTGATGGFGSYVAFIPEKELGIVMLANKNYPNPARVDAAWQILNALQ
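20 mM phosphate pH 7.0 + 0.01% (detergent screen) or 0.0001% Triton X-100; 5.3 nM AmpC reagent; cpd preinc 15 min RT; nitrocefin (800 uM stock) to start; A480 q20 s × 4 min; Activity was normalised to no-enzyme and no-compound control wells.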
RE007 growth inh – less growth of the S. pombe RE007 Vpr strain. 360,000 compounds, 0.21% hits. Potency, µM (highest dose often 92.2 µM), hits mostly inhibitors. S. pombe RE007 Vpr strain, BacTiter-Glo ATP luminescence, 24 h; active = well fitted falling curve with a large enough effect; inconclusive = small, poorly fitted or top-dose-only effect; inactive = no such curve, though single readings can be large or run the other way; note: nearly all actives have a fitted effect of over 50% in size
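Fission yeast RE007 carrying one integrated HIV-1 vpr copy, seeded at OD 0.01 in PMG+AL medium with 23 nL pinned compound. Grown 24 h at 30 degrees; viability read by BacTiter-Glo luminescence after 5 min.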
Sm TGR inh – S. mansoni TGR enzyme inhibition; purified TGR, DTNB reduction, TNB absorbance 405 nm; AID 485364; Potency, µM (titrated, usually from 114 µM), actives largely listed as inhibitors; 360,000 compounds, 3% hits; note: nearly all actives have a fitted effect of over 60% in size
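Kinetic colorimetric format: TGR-catalysed, NADPH-driven DTNB reduction monitored via TNB absorbance. Enzyme dispensed at 20 nM; compound exposure 15 min at room temperature before reaction start.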
Tb PYK inh – T. brucei pyruvate kinase inhibition. Q57TT1. TbPYK enzyme, Kinase-Glo Plus ATP luminescence, 45 min. Potency, µM (titrated, usually from 76.8 µM), most hits filed as inhibitors. 410,000 compounds, 0.12% hits. AID 624173; note: nearly all actives have a fitted effect of over 50% in size
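Quantitative HTS: titrated library compounds versus trypanosomal pyruvate kinase in TEA buffer (pH 7.2) containing KCl, MgCl2, BSA and Tween-20. Reactions were initiated with ADP, 130 uM final. Kinase-Glo Plus luminescence was read after 45 min at RT.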
AmpC inh detg – blocks E. coli AmpC beta-lactamase in detergent assay. Potency, µM (top dose mostly 114 µM), hits mostly inhibitors. 370,000 compounds, 0.041% hits. AmpC hydrolysis of nitrocefin, absorbance 480 nm, 0.01% Triton; note: nearly all actives have a fitted effect of over 25% in size
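AmpC (5.3 nM in the dispensed reagent) in 20 mM phosphate pH 7.0 with 0.01% (detergent screen) or 0.0001% Triton X-100 was preincubated with compounds for 15 min at room temperature. Nitrocefin was then added from an 800 uM solution, and hydrolysis was followed at 480 nm.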
Numbers stand for hits. Unless noted, calls come from the whole dose curve; as a rule, active = well fitted curve in the direction sought with a large enough effect; inconclusive = small, poorly fitted or top-dose-only effect, or another doubt; inactive = no such curve, though single readings can be large; an effect the other way counts as inactive or inconclusive.

What do the screens show for `CCn1c(Cl)c(C=O)s/c1=N\S(=O)(=O)c1ccccc1`?
SARS PLP yeast: inactive; AmpC inh no detg: inactive; RE007 growth inh: inactive; Sm TGR inh: 0.32µM; Tb PYK inh: inactive; AmpC inh detg: inactive

Results for Cc1ccc(CNC(=O)C2CCC(=O)N(CC3CCCCC3)C2)o1 (stereo not given) ?
SARS PLP yeast: inactive; AmpC inh no detg: inactive; RE007 growth inh: inactive; Sm TGR inh: 28µM; Tb PYK inh: inactive; AmpC inh detg: inconclusive

Results for Cc1ccc(N(CC(=O)NCc2ccco2)S(=O)(=O)c2ccccc2)cc1 ?
SARS PLP yeast: inactive; AmpC inh no detg: inactive; RE007 growth inh: inactive; Sm TGR inh: 25µM; Tb PYK inh: inactive; AmpC inh detg: inactive

What do the screens show for `Cc1[nH]n(-c2ccccc2)c(=O)c1C=Nc1cnc2ccccc2c1`?
SARS PLP yeast: inactive; AmpC inh no detg: inactive; RE007 growth inh: inactive; Sm TGR inh: inactive; Tb PYK inh: inactive; AmpC inh detg: inactive

How did COc1ccc(CCNC2CC(=O)N(CCc3ccccc3)C2=O)cc1 (stereo not given) do in these assays?
SARS PLP yeast: inactive; AmpC inh no detg: inactive; RE007 growth inh: inactive; Sm TGR inh: inconclusive; Tb PYK inh: inactive; AmpC inh detg: inactive

Results for CC(C)C1=Nc2cccc3cccc(c23)N1 ?
SARS PLP yeast: inactive; AmpC inh no detg: inactive; RE007 growth inh: inactive; Sm TGR inh: inactive; Tb PYK inh: inconclusive; AmpC inh detg: inactive

Results for CCS(=O)(=O)c1nc(S(=O)(=O)c2ccc(C)cc2)c(NC(C)c2ccccc2)s1 (stereo not given) ?
Sm TGR inh: inactive; Tb PYK inh: inactive; AmpC inh detg: inactive

Results for Cc1oc(-c2ccccc2F)nc1CS(=O)(=O)CC(=O)NCCc1ccc(Cl)cc1 ?
Sm TGR inh: inactive; Tb PYK inh: inactive; AmpC inh detg: inactive

Results for CC(=O)c1cccc(NC(=O)C(C)OC(=O)c2cccc(S(=O)(=O)N3CCN(C)CC3)c2)c1 (stereo not given) ?
SARS PLP yeast: inactive; AmpC inh no detg: inactive; RE007 growth inh: inactive; Sm TGR inh: 50.1µM; Tb PYK inh: inactive; AmpC inh detg: inconclusive

Results for CN(C)c1ccc(CNC(=O)c2cccc(NC(=O)N3CCSc4ncccc43)c2)cc1 ?
Sm TGR inh: inactive; Tb PYK inh: inactive; AmpC inh detg: inactive

How did Cc1ccc2nc(-c3ccccc3)cn2c1 do in these assays?
SARS PLP yeast: inactive; AmpC inh no detg: inactive; RE007 growth inh: 44.7µM; Sm TGR inh: inactive; Tb PYK inh: 25.1µM; AmpC inh detg: inactive

How did CCOC(=O)c1ccc(NC(=O)Nc2c[nH]c(=O)[nH]c2=O)cc1 do in these assays?
Sm TGR inh: inactive; Tb PYK inh: inactive; AmpC inh detg: inactive

Results for COc1cc(OC)cc(-c2sc3ccc(OC)cc3c2C#CCCO)c1 ?
SARS PLP yeast: inactive; AmpC inh no detg: inactive; RE007 growth inh: inactive; Sm TGR inh: 25µM; Tb PYK inh: inactive; AmpC inh detg: inactive

Results for CS/C(=N\S(=O)(=O)c1ccccc1)c1ccccc1 ?
SARS PLP yeast: inactive; AmpC inh no detg: inactive; RE007 growth inh: inactive; Sm TGR inh: inactive; Tb PYK inh: inactive; AmpC inh detg: inconclusive

How did CCOc1cc(Cl)c(S(=O)(=O)n2cc(C)nc2CC)cc1Cl do in these assays?
Sm TGR inh: inactive; Tb PYK inh: inactive; AmpC inh detg: inactive

What do the screens show for `COc1cc(OC)c(NC(=O)Cn2cnc3nc4c(cc3c2=O)CCCC4)cc1Cl`?
Sm TGR inh: inactive; Tb PYK inh: inactive; AmpC inh detg: inactive

How did O=C(CSc1nnnn1Cc1ccccc1)NCCc1ccccc1 do in these assays?
SARS PLP yeast: inactive; AmpC inh no detg: inactive; RE007 growth inh: inactive; Sm TGR inh: inactive; Tb PYK inh: inactive; AmpC inh detg: inactive

What do the screens show for `Cc1c(NC(=O)OC(C)C)sc(=S)n1C`?
SARS PLP yeast: inactive; AmpC inh no detg: inactive; RE007 growth inh: inactive; Sm TGR inh: 35µM; Tb PYK inh: inactive; AmpC inh detg: inconclusive

What do the screens show for `CCCCNC(=S)N/N=C/c1ccccc1F`?
SARS PLP yeast: 13µM; AmpC inh no detg: inactive; RE007 growth inh: inactive; Sm TGR inh: inactive; Tb PYK inh: inactive; AmpC inh detg: inactive

How did CCOc1ccc(N2C(=O)CC(NCC#N)C2=O)cc1 (stereo not given) do in these assays?
SARS PLP yeast: inactive; AmpC inh no detg: inactive; RE007 growth inh: inconclusive; Sm TGR inh: 2.82µM; Tb PYK inh: inactive; AmpC inh detg: inactive

Results for Cc1c(Nc2ncnc3c2cnn3-c2ccccc2)c(=O)n(-c2ccccc2)n1C ?
SARS PLP yeast: inactive; AmpC inh no detg: 0.14µM; RE007 growth inh: inactive; Sm TGR inh: inactive; Tb PYK inh: inactive; AmpC inh detg: inactive

Results for O=c1cc(CO)oc(C(Nc2ccccn2)c2cccc(F)c2)c1O (stereo not given) ?
SARS PLP yeast: inactive; AmpC inh no detg: 39.8µM; RE007 growth inh: inactive; Sm TGR inh: 2.82µM; Tb PYK inh: inactive; AmpC inh detg: inconclusive

Results for Cc1c(CCC(=O)NCCc2ccc(Cl)cc2)c(=O)oc2c(C)c(O)ccc12 ?
Sm TGR inh: inactive; Tb PYK inh: inactive; AmpC inh detg: inactive

Results for O=C(O)c1ccc(O)cc1O ?
SARS PLP yeast: inactive; AmpC inh no detg: inactive; RE007 growth inh: inactive; Sm TGR inh: inactive; Tb PYK inh: inactive; AmpC inh detg: inactive

What do the screens show for `COc1ccc(NC(=O)C(NS(=O)(=O)c2ccc3c(c2)CCCC(=O)N3)C(C)C)c(OC)c1` (stereo not given)?
Sm TGR inh: inactive; Tb PYK inh: inactive; AmpC inh detg: inactive

Results for Oc1ccc(NCc2ccc(OCc3ccccc3Cl)cc2)cc1 ?
Sm TGR inh: 35µM; Tb PYK inh: inactive; AmpC inh detg: inactive

Results for Cc1ccsc1C=Nc1ccc(O)cc1 ?
SARS PLP yeast: inactive; AmpC inh no detg: inactive; RE007 growth inh: inactive; Sm TGR inh: 18µM; Tb PYK inh: inactive; AmpC inh detg: inactive

What do the screens show for `COc1ccc(-c2csc3nc(-c4ccc(F)cc4)oc(=O)c23)cc1OC`?
Sm TGR inh: inactive; Tb PYK inh: inactive; AmpC inh detg: inactive

Results for CC1CN(C2CCN(S(=O)(=O)c3ccc(F)cc3)CC2)CC(C)O1 (stereo not given) ?
SARS PLP yeast: inactive; AmpC inh no detg: inactive; RE007 growth inh: inactive; Sm TGR inh: 40µM; Tb PYK inh: inactive; AmpC inh detg: inactive

Source: PubChem (National Center for Advancing Translational Sciences (NCATS))
